Measured values: PMC7862700, “An all-to-all approach to the identification of sequence-specific readers for epigenetic DNA modifications on cytosine”

Legend:
Test in all cases: DAPPL (digital affinity profiling via proximity ligation, sequencing); 10 mM Tris-HCl pH 7.5, 50 mM NaCl, 1 mM DTT, 4% glycerol, room temperature, 30 min; GST-TFs on glutathione beads, 16-mer random dsDNA library, 0.1% formaldehyde crosslink after washing; high values mean tight binding
FEV = target: T1, FEV (Homo sapiens, UniProt Q99581 1-238); settings: protein: recombinant; tags: N-terminal GST; dsDNA, one strand shown
T1 sequence: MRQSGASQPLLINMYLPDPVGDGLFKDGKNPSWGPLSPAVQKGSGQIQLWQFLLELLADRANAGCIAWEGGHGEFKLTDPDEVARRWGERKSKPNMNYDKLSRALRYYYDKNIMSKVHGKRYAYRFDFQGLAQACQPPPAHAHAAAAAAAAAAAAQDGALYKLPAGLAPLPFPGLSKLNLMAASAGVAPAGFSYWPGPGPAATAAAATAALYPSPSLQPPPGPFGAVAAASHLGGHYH
Summary of the method: (§1)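 Human transcription factors carrying a GST fusion were produced in yeast, bound to glutathione beads, tagged with DNA barcodes and pooled together with a tag-only sample. Each pool was held with 200 nmole of a random double-stranded 16-mer DNA library in Tris/NaCl/DTT/glycerol buffer for 30 min at room temperature, then washed, crosslinked in 0.1% formaldehyde, proximity-ligated with BsaI/T4 ligase (1 h, 37 °C), PCR-amplified and sequenced on an Illumina NextSeq500. Binding signal is the read frequency of each hexamer for a given factor divided by its frequency in the tag-only sample.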

ETV5 = ETV5 (Homo sapiens, UniProt P41161 1-510); settings: protein: recombinant; tags: N-terminal GST; dsDNA, one strand shown
Sequence of ETV5 (P41161 whole entry): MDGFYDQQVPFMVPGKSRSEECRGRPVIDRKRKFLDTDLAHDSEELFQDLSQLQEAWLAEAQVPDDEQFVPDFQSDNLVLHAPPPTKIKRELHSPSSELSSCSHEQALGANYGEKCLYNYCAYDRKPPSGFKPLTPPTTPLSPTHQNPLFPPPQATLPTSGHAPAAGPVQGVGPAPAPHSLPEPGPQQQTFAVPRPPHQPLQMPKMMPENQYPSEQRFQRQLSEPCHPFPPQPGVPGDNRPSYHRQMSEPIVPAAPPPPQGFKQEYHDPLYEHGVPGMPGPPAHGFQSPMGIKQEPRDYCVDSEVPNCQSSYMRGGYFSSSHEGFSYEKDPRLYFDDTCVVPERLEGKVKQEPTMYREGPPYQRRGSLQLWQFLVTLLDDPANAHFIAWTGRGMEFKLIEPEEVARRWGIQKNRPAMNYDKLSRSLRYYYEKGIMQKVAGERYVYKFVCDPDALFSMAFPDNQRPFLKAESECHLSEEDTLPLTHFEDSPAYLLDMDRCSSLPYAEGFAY
Summary of the method: as §1

HSF1 = HSF1 (Homo sapiens, UniProt Q00613 1-529); settings: protein: recombinant; tags: N-terminal GST; chain copies: 3; dsDNA, one strand shown
Sequence of HSF1 (Q00613 whole entry): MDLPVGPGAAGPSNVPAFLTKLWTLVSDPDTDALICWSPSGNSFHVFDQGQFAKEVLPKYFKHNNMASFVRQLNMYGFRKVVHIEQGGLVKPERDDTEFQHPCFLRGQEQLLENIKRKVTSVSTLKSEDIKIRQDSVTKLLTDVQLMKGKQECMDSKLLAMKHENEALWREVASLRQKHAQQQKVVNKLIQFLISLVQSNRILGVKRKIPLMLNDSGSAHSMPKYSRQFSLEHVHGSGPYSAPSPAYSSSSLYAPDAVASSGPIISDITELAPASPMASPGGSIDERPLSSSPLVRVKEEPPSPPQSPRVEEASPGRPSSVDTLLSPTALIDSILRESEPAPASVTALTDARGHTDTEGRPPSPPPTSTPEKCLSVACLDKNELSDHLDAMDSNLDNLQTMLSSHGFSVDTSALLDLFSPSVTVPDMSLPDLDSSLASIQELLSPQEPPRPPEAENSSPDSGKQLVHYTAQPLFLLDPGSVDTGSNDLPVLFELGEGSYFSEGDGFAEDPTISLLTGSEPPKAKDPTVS
Summary of the method: as §1

SPIC = target: T2, SPIC (Homo sapiens, UniProt Q8N5J4 1-248); settings: protein: recombinant; tags: N-terminal GST; dsDNA, one strand shown
T2 sequence: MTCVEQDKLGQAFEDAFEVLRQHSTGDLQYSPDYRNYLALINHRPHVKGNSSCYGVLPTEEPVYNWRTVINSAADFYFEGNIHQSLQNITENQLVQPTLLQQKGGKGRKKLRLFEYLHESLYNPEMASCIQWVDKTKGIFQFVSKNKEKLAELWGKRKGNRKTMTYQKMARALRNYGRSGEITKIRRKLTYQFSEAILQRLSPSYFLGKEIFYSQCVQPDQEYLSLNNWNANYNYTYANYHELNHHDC
Summary of the method: as §1

ELF4 = ELF4 (Homo sapiens, UniProt Q99607 1-663); settings: protein: recombinant; tags: N-terminal GST; dsDNA, one strand shown
Sequence of ELF4 (Q99607 whole entry): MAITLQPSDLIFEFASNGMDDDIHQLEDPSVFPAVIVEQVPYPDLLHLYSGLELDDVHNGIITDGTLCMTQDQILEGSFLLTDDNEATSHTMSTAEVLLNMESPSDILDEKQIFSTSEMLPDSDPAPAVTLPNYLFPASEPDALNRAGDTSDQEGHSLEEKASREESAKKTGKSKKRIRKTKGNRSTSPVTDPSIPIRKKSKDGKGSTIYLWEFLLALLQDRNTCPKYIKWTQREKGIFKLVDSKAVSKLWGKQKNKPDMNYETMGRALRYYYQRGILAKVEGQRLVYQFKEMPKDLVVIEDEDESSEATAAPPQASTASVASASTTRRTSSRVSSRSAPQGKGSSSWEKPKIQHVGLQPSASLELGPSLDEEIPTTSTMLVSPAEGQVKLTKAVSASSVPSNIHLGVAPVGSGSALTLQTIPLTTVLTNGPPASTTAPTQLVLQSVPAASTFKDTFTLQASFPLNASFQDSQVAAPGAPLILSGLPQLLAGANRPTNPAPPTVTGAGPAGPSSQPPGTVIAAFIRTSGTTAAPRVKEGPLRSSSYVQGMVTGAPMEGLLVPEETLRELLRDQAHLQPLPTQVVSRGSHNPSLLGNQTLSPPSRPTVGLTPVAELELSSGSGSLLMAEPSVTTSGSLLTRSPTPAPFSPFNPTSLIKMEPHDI
Summary of the method: as §1

ELK4 = target: T3, ELK4 (Homo sapiens, UniProt P28324-2 1-405); settings: protein: recombinant; tags: N-terminal GST; dsDNA, one strand shown
T3 sequence: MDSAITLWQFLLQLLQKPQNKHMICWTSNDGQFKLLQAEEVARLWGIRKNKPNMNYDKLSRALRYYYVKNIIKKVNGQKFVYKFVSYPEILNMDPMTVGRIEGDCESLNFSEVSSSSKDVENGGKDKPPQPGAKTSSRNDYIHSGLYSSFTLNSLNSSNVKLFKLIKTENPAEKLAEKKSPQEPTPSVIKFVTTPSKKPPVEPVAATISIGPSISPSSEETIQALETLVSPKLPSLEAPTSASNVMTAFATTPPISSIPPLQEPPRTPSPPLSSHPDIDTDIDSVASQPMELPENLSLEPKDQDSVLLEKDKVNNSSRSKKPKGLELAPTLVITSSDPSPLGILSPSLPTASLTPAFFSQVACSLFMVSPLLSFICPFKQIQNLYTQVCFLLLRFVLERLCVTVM
Summary of the method: as §1

ETV2 = target: T4, ETV2 (Homo sapiens, UniProt O00321 1-342); settings: protein: recombinant; tags: N-terminal GST; dsDNA, one strand shown
T4 sequence: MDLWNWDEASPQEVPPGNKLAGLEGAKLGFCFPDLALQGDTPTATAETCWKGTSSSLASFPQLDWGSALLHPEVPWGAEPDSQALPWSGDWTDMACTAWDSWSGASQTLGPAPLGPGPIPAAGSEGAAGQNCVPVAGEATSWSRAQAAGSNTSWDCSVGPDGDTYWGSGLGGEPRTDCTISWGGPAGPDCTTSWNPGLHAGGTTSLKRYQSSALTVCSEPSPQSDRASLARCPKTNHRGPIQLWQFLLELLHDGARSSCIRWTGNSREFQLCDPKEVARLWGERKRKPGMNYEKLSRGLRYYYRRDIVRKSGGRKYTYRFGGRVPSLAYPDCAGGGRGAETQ
Summary of the method: as §1

ELF3 = target: T5, ELF3 (Homo sapiens, UniProt P78545 1-371); settings: protein: recombinant; tags: N-terminal GST; dsDNA, one strand shown
T5 sequence: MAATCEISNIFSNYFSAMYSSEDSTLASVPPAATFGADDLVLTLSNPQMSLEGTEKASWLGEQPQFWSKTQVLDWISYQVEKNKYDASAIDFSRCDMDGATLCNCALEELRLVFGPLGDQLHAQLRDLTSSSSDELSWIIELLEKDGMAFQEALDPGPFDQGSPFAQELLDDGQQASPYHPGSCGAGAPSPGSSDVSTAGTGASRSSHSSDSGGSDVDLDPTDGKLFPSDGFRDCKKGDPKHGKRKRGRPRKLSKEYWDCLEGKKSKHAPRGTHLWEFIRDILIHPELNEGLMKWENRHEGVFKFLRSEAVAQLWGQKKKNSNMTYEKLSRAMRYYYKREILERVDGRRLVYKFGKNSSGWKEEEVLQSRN
Summary of the method: as §1

CRX = CRX (Homo sapiens, UniProt O43186 1-299); settings: protein: recombinant; tags: N-terminal GST; dsDNA, one strand shown
Sequence of CRX (O43186 whole entry): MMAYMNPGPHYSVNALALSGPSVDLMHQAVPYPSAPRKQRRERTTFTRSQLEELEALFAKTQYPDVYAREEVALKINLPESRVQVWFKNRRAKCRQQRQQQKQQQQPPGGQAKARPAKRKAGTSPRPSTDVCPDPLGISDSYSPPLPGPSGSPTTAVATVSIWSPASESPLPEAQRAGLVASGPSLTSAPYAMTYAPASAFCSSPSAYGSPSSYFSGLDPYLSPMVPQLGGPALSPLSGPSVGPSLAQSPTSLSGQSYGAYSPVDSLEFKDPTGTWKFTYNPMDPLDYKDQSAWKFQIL
Summary of the method: as §1

ETV1 = ETV1 (Homo sapiens, UniProt P50549 1-477); settings: protein: recombinant; tags: N-terminal GST; dsDNA, one strand shown
Sequence of ETV1 (P50549 whole entry): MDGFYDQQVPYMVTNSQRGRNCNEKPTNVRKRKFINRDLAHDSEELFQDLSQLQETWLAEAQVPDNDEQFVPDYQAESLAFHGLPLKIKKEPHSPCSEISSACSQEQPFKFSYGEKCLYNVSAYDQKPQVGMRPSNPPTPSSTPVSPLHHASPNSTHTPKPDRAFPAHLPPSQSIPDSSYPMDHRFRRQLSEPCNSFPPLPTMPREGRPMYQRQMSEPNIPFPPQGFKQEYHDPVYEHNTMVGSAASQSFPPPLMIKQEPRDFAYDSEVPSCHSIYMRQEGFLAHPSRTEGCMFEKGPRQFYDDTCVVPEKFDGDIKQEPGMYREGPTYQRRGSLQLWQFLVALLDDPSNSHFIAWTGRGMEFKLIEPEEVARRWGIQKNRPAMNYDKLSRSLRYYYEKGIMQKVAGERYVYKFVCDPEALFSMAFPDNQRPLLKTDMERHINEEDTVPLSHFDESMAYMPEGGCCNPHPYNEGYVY
Summary of the method: as §1

ERF = target: T6, ERF (Homo sapiens, UniProt P50548 1-548); settings: protein: recombinant; tags: N-terminal GST; dsDNA, one strand shown
T6 sequence: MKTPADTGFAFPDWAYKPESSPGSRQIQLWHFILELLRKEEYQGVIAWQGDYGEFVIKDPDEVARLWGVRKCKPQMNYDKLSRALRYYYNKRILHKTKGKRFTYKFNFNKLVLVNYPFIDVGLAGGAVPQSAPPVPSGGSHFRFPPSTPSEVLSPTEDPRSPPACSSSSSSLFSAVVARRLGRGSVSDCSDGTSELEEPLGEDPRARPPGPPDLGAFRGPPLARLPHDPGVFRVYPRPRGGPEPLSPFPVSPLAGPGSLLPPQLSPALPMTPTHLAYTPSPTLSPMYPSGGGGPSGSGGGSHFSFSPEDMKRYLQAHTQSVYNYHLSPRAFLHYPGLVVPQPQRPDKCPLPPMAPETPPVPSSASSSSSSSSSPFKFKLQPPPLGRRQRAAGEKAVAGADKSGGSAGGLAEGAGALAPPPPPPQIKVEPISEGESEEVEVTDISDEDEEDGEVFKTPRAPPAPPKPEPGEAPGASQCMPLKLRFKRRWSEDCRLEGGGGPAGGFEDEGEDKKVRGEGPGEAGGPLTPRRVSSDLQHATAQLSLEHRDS
Summary of the method: as §1

ETV3L = target: T7, ETV3L (Homo sapiens, UniProt Q6ZN32 1-361); settings: protein: recombinant; tags: N-terminal GST; dsDNA, one strand shown
T7 sequence: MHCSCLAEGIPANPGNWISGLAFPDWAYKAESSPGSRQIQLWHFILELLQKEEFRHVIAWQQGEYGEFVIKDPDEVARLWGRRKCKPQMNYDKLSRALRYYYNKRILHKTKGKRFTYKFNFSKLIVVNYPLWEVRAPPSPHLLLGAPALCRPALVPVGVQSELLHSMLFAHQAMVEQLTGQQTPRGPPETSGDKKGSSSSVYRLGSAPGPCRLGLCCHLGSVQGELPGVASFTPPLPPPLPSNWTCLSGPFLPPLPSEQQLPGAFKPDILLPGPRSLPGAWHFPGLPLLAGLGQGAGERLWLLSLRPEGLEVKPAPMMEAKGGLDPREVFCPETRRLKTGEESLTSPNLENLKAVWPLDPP
Summary of the method: as §1

ETS2 = target: T8, ETS2 (Homo sapiens, UniProt P15036 1-469); settings: protein: recombinant; tags: N-terminal GST; dsDNA, one strand shown
T8 sequence: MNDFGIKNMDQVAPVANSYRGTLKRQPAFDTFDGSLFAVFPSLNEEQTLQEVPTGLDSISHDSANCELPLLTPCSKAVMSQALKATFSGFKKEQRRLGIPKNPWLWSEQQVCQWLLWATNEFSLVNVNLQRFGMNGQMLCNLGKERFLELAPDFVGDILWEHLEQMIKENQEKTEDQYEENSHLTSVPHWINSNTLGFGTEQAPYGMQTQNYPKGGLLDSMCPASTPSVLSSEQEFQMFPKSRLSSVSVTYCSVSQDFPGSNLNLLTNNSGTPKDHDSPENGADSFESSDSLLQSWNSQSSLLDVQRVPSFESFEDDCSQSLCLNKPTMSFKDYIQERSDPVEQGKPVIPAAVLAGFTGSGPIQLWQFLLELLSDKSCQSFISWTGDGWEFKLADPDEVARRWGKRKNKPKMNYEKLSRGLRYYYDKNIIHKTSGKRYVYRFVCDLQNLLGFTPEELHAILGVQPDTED
Summary of the method: as §1

SPDEF = target: T9, SPDEF (Homo sapiens, UniProt O95238 1-335); settings: protein: recombinant; tags: N-terminal GST; dsDNA, one strand shown
T9 sequence: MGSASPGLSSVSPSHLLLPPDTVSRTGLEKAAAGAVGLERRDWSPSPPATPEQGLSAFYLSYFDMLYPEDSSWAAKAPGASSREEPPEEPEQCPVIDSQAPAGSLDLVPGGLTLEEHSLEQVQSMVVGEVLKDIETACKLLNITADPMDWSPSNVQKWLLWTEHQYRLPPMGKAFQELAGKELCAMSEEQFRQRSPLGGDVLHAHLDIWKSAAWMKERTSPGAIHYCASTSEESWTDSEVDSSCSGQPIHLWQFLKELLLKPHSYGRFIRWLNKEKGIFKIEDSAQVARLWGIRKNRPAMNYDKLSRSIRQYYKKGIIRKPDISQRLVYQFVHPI
Summary of the method: as §1

ETV7 = target: T10, ETV7 (Homo sapiens, UniProt Q9Y603 1-341); settings: protein: recombinant; tags: N-terminal GST; dsDNA, one strand shown
T10 sequence: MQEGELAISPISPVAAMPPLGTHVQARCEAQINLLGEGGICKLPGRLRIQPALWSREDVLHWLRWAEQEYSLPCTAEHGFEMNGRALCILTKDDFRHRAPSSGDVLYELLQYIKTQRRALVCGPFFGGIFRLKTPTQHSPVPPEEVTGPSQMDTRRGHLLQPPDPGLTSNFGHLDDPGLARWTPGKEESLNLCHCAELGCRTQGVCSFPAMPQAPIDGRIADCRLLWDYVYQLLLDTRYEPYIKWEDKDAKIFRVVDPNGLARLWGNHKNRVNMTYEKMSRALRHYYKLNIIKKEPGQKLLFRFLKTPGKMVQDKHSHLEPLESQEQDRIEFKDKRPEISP
Summary of the method: as §1

ELF5 = target: T11, ELF5 (Homo sapiens, UniProt Q9UKW6-2 1-255); settings: protein: recombinant; tags: N-terminal GST; dsDNA, one strand shown
T11 sequence: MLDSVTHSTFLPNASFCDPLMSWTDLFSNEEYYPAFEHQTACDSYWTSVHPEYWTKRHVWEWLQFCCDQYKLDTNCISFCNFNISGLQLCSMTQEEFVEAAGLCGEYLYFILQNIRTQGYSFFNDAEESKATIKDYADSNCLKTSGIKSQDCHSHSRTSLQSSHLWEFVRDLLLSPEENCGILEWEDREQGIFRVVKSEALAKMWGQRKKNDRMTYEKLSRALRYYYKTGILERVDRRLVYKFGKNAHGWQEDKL
Summary of the method: as §1

ETV3 = target: T12, ETV3 (Homo sapiens, UniProt P41162-2 1-143); settings: protein: recombinant; tags: N-terminal GST; dsDNA, one strand shown
T12 sequence: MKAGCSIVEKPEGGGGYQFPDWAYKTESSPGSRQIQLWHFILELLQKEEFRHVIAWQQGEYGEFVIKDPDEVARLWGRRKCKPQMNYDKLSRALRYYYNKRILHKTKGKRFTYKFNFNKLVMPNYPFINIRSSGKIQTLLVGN
Summary of the method: as §1

ETV6 = ETV6 (Homo sapiens, UniProt P41212 1-452); settings: protein: recombinant; tags: N-terminal GST; dsDNA, one strand shown
Sequence of ETV6 (P41212 whole entry): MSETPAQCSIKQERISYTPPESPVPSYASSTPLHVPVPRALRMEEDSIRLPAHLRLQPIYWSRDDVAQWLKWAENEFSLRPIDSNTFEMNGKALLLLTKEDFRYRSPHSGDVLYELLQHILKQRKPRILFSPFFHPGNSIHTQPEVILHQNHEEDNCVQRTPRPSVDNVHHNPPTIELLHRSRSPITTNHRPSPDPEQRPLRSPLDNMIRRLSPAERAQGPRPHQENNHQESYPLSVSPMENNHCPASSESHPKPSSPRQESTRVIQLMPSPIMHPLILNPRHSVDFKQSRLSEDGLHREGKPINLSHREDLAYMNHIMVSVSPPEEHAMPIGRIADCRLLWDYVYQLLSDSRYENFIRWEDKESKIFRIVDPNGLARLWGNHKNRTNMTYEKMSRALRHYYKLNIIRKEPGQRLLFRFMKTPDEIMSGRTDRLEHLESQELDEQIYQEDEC
Summary of the method: as §1

CTCTTT was tested, and the binding signal (FEV) was 1.47 fold enrichment (6-mer frequency, TF over GST control), the binding signal (ETV5) was 1.42 fold enrichment (6-mer frequency, TF over GST control) and the binding signal (HSF1) was 1.4 fold enrichment (6-mer frequency, TF over GST control). For the same sequence, the binding signal (SPIC) was 1.35 fold enrichment (6-mer frequency, TF over GST control), the binding signal (ELF4) was 1.44 fold enrichment (6-mer frequency, TF over GST control) and the binding signal (ELK4) was 1.31 fold enrichment (6-mer frequency, TF over GST control). For the same sequence, the binding signal (ETV2) was 1.58 fold enrichment (6-mer frequency, TF over GST control), the binding signal (ELF3) was 1.4 fold enrichment (6-mer frequency, TF over GST control) and the binding signal (CRX) was 1.53 fold enrichment (6-mer frequency, TF over GST control). The binding signal (ETV1) was 1.44 fold enrichment (6-mer frequency, TF over GST control), the binding signal (ERF) was 1.39 fold enrichment (6-mer frequency, TF over GST control) and the binding signal (ETV3L) was 1.53 fold enrichment (6-mer frequency, TF over GST control). For the same sequence, the binding signal (ETS2) was 1.41 fold enrichment (6-mer frequency, TF over GST control), the binding signal (SPDEF) was 1.53 fold enrichment (6-mer frequency, TF over GST control) and the binding signal (ETV7) was 1.5 fold enrichment (6-mer frequency, TF over GST control). For the same sequence, the binding signal (ELF5) was 1.42 fold enrichment (6-mer frequency, TF over GST control), the binding signal (ETV3) was 1.53 fold enrichment (6-mer frequency, TF over GST control) and the binding signal (ETV6) was 1.4 fold enrichment (6-mer frequency, TF over GST control).
